Measurements taken from the supplement of paper PMC11732987, “Enantioselective OTUD7B fragment discovery through chemoproteomics screening and high-throughput optimisation” (Communications Chemistry, 2025).

How the values were obtained:
Test in all cases: log2 ratio of Biotin-Ahx-Ub-VS probe labelling (fragment/DMSO); higher = less target engagement (more negative = stronger competition), active = hit call of the paper (q ≤ 0.05, log2 ratio ≤ -1)
Conditions in all cases: compound concentration: 200 uM; treatment time: 3 h
ALG13 = target: T1, ALG13 (UniProt Q9NP73)
T1 sequence (whole entry): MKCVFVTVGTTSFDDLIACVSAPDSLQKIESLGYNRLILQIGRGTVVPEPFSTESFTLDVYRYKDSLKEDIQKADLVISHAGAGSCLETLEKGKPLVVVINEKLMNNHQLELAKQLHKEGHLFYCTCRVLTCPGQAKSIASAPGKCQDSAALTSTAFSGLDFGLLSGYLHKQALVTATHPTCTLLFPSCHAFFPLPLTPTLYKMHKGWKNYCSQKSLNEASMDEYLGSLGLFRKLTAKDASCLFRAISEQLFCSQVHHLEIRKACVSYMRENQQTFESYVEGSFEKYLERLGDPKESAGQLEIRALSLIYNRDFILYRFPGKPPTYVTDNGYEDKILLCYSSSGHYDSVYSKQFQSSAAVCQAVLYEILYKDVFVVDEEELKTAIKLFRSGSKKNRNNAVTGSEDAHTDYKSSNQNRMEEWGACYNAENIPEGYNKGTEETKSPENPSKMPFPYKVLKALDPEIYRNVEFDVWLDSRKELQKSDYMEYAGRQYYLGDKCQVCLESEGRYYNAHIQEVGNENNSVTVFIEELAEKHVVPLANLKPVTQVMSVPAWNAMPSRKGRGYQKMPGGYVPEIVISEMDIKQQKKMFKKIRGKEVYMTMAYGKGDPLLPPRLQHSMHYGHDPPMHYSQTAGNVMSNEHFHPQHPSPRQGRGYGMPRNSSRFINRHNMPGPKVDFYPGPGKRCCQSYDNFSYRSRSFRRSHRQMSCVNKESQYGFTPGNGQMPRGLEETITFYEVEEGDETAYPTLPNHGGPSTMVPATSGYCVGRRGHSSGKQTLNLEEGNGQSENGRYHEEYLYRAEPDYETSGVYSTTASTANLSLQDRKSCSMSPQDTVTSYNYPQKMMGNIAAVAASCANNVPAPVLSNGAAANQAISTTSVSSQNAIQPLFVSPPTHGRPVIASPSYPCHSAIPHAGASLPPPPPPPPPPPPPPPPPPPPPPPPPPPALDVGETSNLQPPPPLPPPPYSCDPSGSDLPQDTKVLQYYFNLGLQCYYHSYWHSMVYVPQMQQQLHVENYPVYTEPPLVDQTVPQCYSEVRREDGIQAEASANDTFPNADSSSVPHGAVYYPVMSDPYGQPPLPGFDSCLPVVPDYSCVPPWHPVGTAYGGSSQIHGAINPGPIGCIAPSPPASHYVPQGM
How it was run: (§1)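 Fragment (200 µM) or vehicle was incubated for 3 h with triplicate HEK293T lysate samples of 495 µg, which were then treated with Biotin-Ahx-Ub-VS at 0.5 µM final for 1 h. Labelled DUBs were enriched on NeutrAvidin, digested with LysC and trypsin, and analysed by diaPASEF LC-MS/MS. Values are average log2 fragment/vehicle ratios from an unpaired t-test on global-median-normalised Spectronaut label-free quantities, using proteins with ≥2 unique peptides.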

ATXN3 = ATXN3 (UniProt P54252)
How it was run: as §1

BAP1 = target: T2, BAP1 (UniProt Q92560)
T2 sequence (whole entry): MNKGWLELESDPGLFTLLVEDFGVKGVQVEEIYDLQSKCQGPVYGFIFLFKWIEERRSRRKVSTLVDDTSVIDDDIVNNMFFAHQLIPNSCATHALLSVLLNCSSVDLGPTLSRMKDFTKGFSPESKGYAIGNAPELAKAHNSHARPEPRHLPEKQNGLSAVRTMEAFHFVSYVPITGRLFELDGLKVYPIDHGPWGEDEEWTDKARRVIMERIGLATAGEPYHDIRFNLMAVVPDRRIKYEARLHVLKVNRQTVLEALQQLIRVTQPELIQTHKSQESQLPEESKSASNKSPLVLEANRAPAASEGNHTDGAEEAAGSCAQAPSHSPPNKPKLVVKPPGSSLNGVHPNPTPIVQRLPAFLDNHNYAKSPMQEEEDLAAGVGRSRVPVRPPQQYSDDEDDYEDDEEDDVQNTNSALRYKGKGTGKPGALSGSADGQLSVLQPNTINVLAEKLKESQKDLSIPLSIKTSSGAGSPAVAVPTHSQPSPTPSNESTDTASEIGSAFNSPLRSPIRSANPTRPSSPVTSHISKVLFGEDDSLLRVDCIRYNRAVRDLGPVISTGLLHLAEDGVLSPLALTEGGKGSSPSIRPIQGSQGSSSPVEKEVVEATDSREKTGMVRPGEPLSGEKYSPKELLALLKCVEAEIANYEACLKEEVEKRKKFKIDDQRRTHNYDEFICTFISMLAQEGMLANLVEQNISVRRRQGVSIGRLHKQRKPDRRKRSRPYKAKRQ
How it was run: as §1

EIF3F = EIF3F (UniProt O00303)
How it was run: as §1

EIF3H = EIF3H (UniProt O15372)
How it was run: as §1

FAM105A = target: T3, FAM105A (UniProt Q9NUU6)
T3 sequence (whole entry): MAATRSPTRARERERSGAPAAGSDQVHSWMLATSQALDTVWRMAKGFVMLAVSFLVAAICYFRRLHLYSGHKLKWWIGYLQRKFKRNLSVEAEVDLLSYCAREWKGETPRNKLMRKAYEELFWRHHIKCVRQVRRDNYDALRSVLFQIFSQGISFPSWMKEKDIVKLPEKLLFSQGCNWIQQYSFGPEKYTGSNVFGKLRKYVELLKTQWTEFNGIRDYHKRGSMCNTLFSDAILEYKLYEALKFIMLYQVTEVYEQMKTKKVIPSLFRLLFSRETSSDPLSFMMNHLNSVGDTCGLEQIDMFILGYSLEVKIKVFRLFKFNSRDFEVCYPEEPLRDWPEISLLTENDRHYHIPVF
How it was run: as §1

OTUB1 = OTUB1 (UniProt Q96FW1)
How it was run: as §1

OTUD4 = target: T4, OTUD4 (UniProt Q01804)
T4 sequence (whole entry): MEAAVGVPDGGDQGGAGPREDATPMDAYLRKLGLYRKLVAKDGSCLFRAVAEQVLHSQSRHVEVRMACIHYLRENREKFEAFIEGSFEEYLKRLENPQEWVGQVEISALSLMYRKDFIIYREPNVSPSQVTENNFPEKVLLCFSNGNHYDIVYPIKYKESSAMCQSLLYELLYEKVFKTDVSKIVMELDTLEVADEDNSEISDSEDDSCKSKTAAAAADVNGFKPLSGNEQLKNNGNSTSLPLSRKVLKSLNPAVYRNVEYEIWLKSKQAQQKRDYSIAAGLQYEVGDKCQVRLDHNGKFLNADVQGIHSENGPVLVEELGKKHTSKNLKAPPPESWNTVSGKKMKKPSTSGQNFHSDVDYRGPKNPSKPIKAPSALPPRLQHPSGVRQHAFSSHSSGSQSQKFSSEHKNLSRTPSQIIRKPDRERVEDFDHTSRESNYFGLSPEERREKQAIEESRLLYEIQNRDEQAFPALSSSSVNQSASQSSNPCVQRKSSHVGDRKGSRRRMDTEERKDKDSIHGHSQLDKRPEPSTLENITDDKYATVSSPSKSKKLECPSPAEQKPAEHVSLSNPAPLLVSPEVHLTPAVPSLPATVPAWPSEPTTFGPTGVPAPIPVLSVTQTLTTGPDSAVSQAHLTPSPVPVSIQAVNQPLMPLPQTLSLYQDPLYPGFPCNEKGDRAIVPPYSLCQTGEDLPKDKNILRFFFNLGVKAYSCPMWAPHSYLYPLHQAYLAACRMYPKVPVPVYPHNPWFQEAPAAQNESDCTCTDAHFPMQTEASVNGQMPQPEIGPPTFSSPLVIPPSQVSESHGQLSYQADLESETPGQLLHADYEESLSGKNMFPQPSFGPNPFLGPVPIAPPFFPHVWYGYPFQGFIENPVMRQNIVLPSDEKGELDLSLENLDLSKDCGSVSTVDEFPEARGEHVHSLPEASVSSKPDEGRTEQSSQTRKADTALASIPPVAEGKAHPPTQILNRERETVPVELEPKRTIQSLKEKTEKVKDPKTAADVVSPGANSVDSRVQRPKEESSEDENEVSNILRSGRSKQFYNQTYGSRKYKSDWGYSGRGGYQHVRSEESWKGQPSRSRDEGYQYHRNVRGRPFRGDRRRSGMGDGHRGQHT
How it was run: as §1

OTUD5 = target: T5, OTUD5 (UniProt Q96G74)
T5 sequence (whole entry): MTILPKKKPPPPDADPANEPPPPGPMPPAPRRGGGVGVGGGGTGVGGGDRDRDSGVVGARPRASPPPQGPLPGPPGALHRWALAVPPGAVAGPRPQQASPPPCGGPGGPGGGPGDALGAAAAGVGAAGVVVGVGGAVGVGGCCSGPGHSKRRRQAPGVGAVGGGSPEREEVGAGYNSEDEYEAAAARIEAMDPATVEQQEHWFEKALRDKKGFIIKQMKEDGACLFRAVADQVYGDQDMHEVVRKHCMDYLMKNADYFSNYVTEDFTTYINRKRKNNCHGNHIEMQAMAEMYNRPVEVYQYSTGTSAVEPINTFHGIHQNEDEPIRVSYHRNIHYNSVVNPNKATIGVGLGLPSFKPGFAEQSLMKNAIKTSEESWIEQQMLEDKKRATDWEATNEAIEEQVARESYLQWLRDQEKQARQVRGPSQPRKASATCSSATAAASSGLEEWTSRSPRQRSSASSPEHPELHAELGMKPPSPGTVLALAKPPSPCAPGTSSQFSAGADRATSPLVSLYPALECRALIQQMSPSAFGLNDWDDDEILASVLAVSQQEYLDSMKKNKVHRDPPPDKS
How it was run: as §1

Measured: log2 ratio of Biotin-Ahx-Ub-VS probe labelling

Chain of EIF3H (O15372 whole entry): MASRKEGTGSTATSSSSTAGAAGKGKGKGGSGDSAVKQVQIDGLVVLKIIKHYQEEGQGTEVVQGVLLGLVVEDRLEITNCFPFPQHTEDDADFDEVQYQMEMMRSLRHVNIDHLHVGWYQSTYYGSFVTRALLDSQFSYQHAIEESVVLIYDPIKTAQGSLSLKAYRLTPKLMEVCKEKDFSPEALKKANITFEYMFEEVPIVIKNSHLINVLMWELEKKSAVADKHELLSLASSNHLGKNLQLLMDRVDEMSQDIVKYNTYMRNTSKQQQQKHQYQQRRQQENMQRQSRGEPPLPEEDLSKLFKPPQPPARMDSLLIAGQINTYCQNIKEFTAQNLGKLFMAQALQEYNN
Chain of EIF3F (O00303 whole entry): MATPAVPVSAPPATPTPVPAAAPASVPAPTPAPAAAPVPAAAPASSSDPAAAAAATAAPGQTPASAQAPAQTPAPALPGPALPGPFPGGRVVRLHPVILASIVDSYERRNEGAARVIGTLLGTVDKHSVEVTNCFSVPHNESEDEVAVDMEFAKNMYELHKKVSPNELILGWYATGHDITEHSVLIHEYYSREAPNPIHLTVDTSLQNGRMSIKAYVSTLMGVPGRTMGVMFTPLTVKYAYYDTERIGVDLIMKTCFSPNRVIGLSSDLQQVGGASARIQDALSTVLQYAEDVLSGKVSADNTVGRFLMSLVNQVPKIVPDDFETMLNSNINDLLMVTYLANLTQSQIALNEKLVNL
Chain of OTUB1 (Q96FW1 whole entry): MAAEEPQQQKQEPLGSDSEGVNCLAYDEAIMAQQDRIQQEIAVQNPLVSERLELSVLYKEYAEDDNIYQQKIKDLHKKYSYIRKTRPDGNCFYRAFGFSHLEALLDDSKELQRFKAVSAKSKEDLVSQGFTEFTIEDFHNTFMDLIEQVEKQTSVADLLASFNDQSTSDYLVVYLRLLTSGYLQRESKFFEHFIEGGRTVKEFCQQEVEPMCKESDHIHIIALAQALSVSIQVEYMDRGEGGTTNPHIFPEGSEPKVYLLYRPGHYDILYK
Chain of ATXN3 (P54252 whole entry): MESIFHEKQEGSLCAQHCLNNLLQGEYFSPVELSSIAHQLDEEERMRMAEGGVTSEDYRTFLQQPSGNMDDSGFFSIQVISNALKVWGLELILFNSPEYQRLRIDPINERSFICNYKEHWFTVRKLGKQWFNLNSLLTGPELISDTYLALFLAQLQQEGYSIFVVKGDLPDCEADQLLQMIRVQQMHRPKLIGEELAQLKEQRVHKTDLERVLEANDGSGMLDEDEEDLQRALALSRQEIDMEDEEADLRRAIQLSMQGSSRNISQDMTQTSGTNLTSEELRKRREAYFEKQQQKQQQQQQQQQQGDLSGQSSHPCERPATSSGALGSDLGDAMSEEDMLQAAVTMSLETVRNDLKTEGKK

Cc1ncc2c(n1)CCN(C(=O)CCl)C2
inactive: ALG13 -0.466 | ATXN3 -0.614 | BAP1 -0.39 | EIF3F -0.159 | EIF3H 0.129 | FAM105A 0.443 | OTUB1 -0.578 | OTUD4 -0.0123 | OTUD5 -0.606
